# Results: PubChem BioAssay AID652105 (National Center for Advancing Translational Sciences (NCATS), 2013)
# Hit rate of the full screen: of about 330,000 compounds, about 4,100 (1.2%) were called active. About 2% were inconclusive and are not listed. Rule for the calls: active = max response of -50% or lower; inconclusive = between -30% and -50%; inactive = -30% or higher. The list comes from a sample in which actives are over-represented; it also holds similar structures and randomly drawn compounds.
# Target: Phosphatidylinositol 5-phosphate 4-kinase type-2 alpha (Homo sapiens) (UniProt P48426)
# Sequence (P48426 whole entry, looked up): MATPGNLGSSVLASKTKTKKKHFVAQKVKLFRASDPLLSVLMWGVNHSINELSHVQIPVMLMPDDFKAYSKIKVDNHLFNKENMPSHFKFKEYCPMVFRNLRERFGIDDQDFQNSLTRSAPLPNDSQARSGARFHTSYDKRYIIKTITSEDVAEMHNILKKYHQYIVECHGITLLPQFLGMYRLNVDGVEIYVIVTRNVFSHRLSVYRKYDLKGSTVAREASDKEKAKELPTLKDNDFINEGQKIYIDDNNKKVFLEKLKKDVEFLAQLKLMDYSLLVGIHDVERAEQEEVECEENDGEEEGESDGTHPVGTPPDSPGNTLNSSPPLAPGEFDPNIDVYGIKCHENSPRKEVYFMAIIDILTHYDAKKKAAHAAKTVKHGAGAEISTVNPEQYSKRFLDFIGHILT
# Assay: qHTS for Inhibitors of phosphatidylinositol 5-phosphate 4-kinase (PI5P4K); note: value at the top dose of about 77 µM
# Details: PI5P4Kalpha enzyme, ADP-Glo luminescence, 60 min; stronger effect = lower value
# Method in brief: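 Controls without substrate or without enzyme flank wells where PI5P4Kalpha converts substrate using 5 microM ATP (final). Incubation lasts 60 minutes at room temperature; ADP formed is read by ADP-Glo luminescence.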
# % is set by controls: 0 for no effect and ±100 for the full control effect.
row,Compound,max response
1,O=C(Cn1cnc2c(OCc3ccccc3)ncnc21)NCc1nc2ccccc2[nH]1,-52.2% (active)
2,CCC(c1nnnn1-c1ccc2c(c1)OCCO2)N1CCN(c2ccc(C(F)(F)F)cn2)CC1 (stereo unspecified),-0.412% (inactive)
3,CCCCC[C@H](C)N1C[C@@H](COCc2ccccc2)Oc2cc(N3CCC[C@@H]3CO)ccc2S1(=O)=O,11.7% (inactive)
4,CN1C(=O)/C(=C/c2ccco2)SC1=Nc1cccc(C(=O)O)c1,-16.9% (inactive)
5,O=C(c1ccccc1)c1ccc(C(=O)N2CCN(c3ccccc3)CC2)cc1,6.71% (inactive)
6,O=C1NC[C@@H](CCCCN2CCN(CCc3ccc(O)cc3)C(=O)C2=O)N(CC2CCCCC2)C1=O,-1.17% (inactive)
7,O=C1c2ccccc2C(c2nc3ccccc3[nH]2)N1c1ccccc1 (stereo unspecified),-0.58% (inactive)
8,CCNC(=S)NNC(=O)Cc1ccccc1,5.73% (inactive)
9,CCOC(=O)c1ccc2c(c1)nc(C)n2CC,0.903% (inactive)
10,Cc1ccc(N=C2NC(=O)/C(=C/C=C/c3ccco3)S2)cc1C,-76.1% (active)
11,O=C(c1ccccc1)N1CCN(c2cc(-c3ccccc3)nc3cc(-c4cccc(Cl)c4)nn23)CC1,6.72% (inactive)
12,S=c1[nH]nc(COc2ccccc2)n1-c1ccccc1,2.36% (inactive)
13,CC(=O)N(C1=C(Cl)C(=O)c2ccccc2C1=O)c1ccc(C(=O)O)cc1,-81.9% (active)
14,CCCOc1ccc(C2C(C(=O)c3ccc(C)o3)=C(O)C(=O)N2CCCn2ccnc2)cc1 (stereo unspecified),-23% (inactive)
15,Cc1ccc(-c2c[n+](=O)c3c(n2[O-])CCC3)cc1,3.26% (inactive)
16,O=C1/C(=C\c2ccc([N+](=O)[O-])cc2)CS(=O)(=O)C/C1=C/c1ccc([N+](=O)[O-])cc1,-83.1% (active)
17,O=C(/C=C/c1c(F)cccc1Cl)Nc1nn[nH]n1,-56.7% (active)
18,CCSc1nc(C)c(CCOc2cccc(C)c2)c(=O)[nH]1,0.672% (inactive)
19,CC(=O)Nc1cc(-c2ccccc2N(C)C)cn2c(-c3ccc(F)c(Cl)c3)cnc12,-1.56% (inactive)
20,O=C(NC1CCCC1)C1c2ccccc2OCC(=O)N1Cc1ccccc1 (stereo unspecified),-0.138% (inactive)
21,CCC(=C/c1sc2ccc3ccccc3c2[n+]1C)/C=C1\Sc2ccc3ccccc3c2N1C,-90.2% (active)

row,Compound,max response
1,CN(Cc1ccccc1F)c1cc2c(c3c1ccn3C)C1CCC2O1 (stereo unspecified),-0.125% (inactive)
2,CC(C)(C)S(=O)N1Cc2cc(C(=O)NCCCN3CCOCC3)nc(-c3cccc(-c4cc5ccccc5o4)c3)c2[C@H]1CCO (stereo partly specified),0.439% (inactive)
3,Nn1c(SCC(=O)Nc2nccs2)nnc1-c1ccco1,-11.2% (inactive)
4,CCCNC(=O)c1cc2c(c(-c3cccc(-c4ccc(C#N)cc4)c3)n1)[C@@H](CCO)N(C(=O)CC)C2,-0.337% (inactive)
5,CC(=O)C1=CCC(c2ccccc2)N(S(=O)(=O)c2ccc(C)cc2)C1 (stereo unspecified),-0.133% (inactive)
6,CC(=O)c1c(C)[nH]c(C(=O)OCC(=O)Nc2sc3c(c2C#N)CCCC3)c1C,-6.62% (inactive)
7,O=c1[nH]n2c(-c3ccccc3)nc(O)c2c2ccccc12,-2.92% (inactive)
8,COc1ccc(C2=NN(c3nc4ccccc4s3)C(=O)C2)cc1,-57.5% (active)
9,O=C(c1cc(-c2ccco2)nc2ccccc12)N(Cc1nnc(-c2ccc(Cl)cc2)o1)C1CC1,-72.6% (active)
10,COC1=C/C(=C/c2c(N)n3nc(CC(=O)N4CCOCC4)sc3nc2=O)C=CC1=O,-79.3% (active)
11,CCCOc1ccc(F)cc1-c1cc(C(=O)Nc2ccc(F)c(Cl)c2)[nH]n1,-4.85% (inactive)
12,C#Cc1ccc(NC(=O)C2(C)CCN2C(=O)Cc2ccc(-c3ccccc3)cc2)cc1 (stereo unspecified),26.3% (inactive)
13,O=C1Nc2cc(C(=O)N3CCC(N4CCCCC4)CC3)ccc2S/C1=C\c1ccccc1,-1.98% (inactive)
14,CCCCCCN1CCN(C2CN(Cc3cn(CCCCCC)nn3)S(=O)(=O)C2)CC1 (stereo unspecified),-1.03% (inactive)
15,CC(=O)N1c2ccc(S(=O)(=O)N(C)CC(=O)N(C)Cc3ccccc3)cc2CC1C (stereo unspecified),-1.34% (inactive)
16,CCCCCCN1CCN(C2CN(Cc3cn(Cc4ccc(F)cc4)nn3)S(=O)(=O)C2)CC1 (stereo unspecified),0.312% (inactive)
17,O=C(COc1ccc(-n2cnnn2)cc1)Nc1ccccc1Cl,-51.4% (active)
18,Cc1ccc(C(C[N+](=O)[O-])c2c(C)cc3ccccn23)cc1 (stereo unspecified),3.11% (inactive)
19,C[C@H](CO)N1C[C@H](C)[C@H](CN(C)C(=O)c2ccncc2)OCc2ccccc2-c2c(n(C)c3ccccc23)C1=O,0.39% (inactive)
20,COC(=O)[C@]12CCCCC=C1N(Cc1ccccc1)C(=O)[C@H](CC(=O)NCc1ccc(C)o1)C2,-16.1% (inactive)
21,CCOC(=O)C1=CC[C@@H](c2ccccc2)N(S(=O)(=O)c2ccc(C)cc2)[C@H]1c1ccc(CC)cc1,6.84% (inactive)

row,Compound,max response
1,O=C(COc1ccc(Br)cc1)OCC(=O)c1ccc[nH]1,1.45% (inactive)
2,COc1ccc(CN2C[C@H]3CON(C)[C@H]3C[C@H]2c2ccc(-c3cccc(F)c3)cc2)cc1,18.3% (inactive)
3,CC(CNC(=O)Cn1cnc2c(OCc3ccccc3)ncnc21)c1ccccc1 (stereo unspecified),2.34% (inactive)
4,CN(Cc1cn(Cc2ccc(C(F)(F)F)cc2)nn1)C1CN(Cc2cn(Cc3ccc(C(F)(F)F)cc3)nn2)S(=O)(=O)C1 (stereo unspecified),11.5% (inactive)
5,Cc1c(C(=O)NCc2ccc(C#N)cc2)sc(=O)n1Cc1ccc(C(=O)N(C)C)cc1,-1.71% (inactive)
6,Cc1ccc(C(NC(=O)C2CCN(CCOc3ccc(Cl)cc3Cl)CC2)c2ccccn2)cc1 (stereo unspecified),5.45% (inactive)
7,CN(C)C(=O)c1cccc(-c2cnc3c(NC=O)cc(-c4ccc(C(=O)N5CCOCC5)cc4)cn23)c1,-13.4% (inactive)
8,O=C(Nc1ccccc1)c1ccccc1Br,2.77% (inactive)
9,C[C@H]1CN(c2ccc(Br)cc2)C(=O)[C@@H]1CC(=O)Nc1ccc(Br)cc1,-1.71% (inactive)
10,COc1ccccc1CNC(=O)c1cc(-c2cc(Cl)ccc2C)n[nH]1,-0.482% (inactive)
11,Fc1ccccc1/C=N/n1c(-c2cccnc2)n[nH]c1=S,5.87% (inactive)
12,O=c1c2ccccc2oc2nc(C3CCCCC3)n(Cc3ccco3)c(=O)c12,0.643% (inactive)
13,CN(C(=O)CN1CCN(c2cc(-c3ccc(OCc4ccccc4)cc3)ncn2)CC1)c1ccccc1,-25% (inactive)
14,COc1ccc(NC(=O)c2cc(-c3cc(OC)c(OC)c(OC)c3)nc3ccccc23)c(OC)c1,2.36% (inactive)
15,O[C@H]1C[C@H](c2ccc(Cl)cc2)N(Cc2cccs2)C[C@@H]1n1cc(C2CC2)nn1,16.1% (inactive)
16,O=c1cc(CN2CCN(S(=O)(=O)/C=C/c3ccccc3)CC2)c2ccc(O)cc2o1,-55% (active)
17,COc1cccc(-c2cnc3c(NC(C)=O)cc(-c4cccc(NC(C)=O)c4)cn23)c1,-7.23% (inactive)
18,CCc1nnc(NS(=O)(=O)c2ccc(NC(=S)NC(=O)/C=C/c3cccs3)cc2)s1,-51.8% (active)
19,CN(C)/N=C/c1cc(Cl)cc([N+](=O)[O-])c1O,-13.3% (inactive)
